# Source: PubChem BioAssay
# Only some compounds are listed: those with a hit (about 5.9% of all), similar ones and a draw of the others.
# PRMT1 FP inh – PRMT1 methyltransferase inhibitors, primary screen, biochemical, fluorescence polarization | Protein arginine N-methyltransferase 1 (Homo sapiens), Q99873 | 370,000 tested, 1.3% active | AID 652257, 2013 | recombinant PRMT1, activity-based probe fluorescence polarization | inhibition, % at 2.79 µM;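 active = inhibition above about 21% made by adding two undisclosed values, limit read from the data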
# LANA-H2A inh – blockers of LANA interaction with H2A/H2B – biochemical, FP readout, HTS, primary screen | Protein LANA1 (Human herpesvirus 8 type P (isolate GK18)), Q9QR71 | cell-free LANA-H2A/H2B peptide, fluorescence polarization | inhibition, % (test concentration not listed) | 320,000 tested, 0.6% active | AID 2629, 2010; in the data active = inhibition mostly above about 10%, no sharp cut-off; inactive = mostly below about 6.7%
# Rtt109 Vps75 – inhibitors of C. albicans Rtt109/Vps75 HAT, primary screen, biochemical, ThioGlo CoA-SH fluorescence, plate reader | Histone acetyltransferase RTT109 (Candida albicans (strain SC5314 / ATCC MYA-2876)), … | purified Rtt109/Vps75, 4 h | inhibition, % at 34.9 µM | 330,000 tested, 0.16% active | AID 540336, 2011;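 active = inhibition of at least 50% in every replicate; inconclusive = best replicate reaches 50% inhibition but some replicates fall short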
# Target sequence (Q5AAJ8 whole entry, looked up): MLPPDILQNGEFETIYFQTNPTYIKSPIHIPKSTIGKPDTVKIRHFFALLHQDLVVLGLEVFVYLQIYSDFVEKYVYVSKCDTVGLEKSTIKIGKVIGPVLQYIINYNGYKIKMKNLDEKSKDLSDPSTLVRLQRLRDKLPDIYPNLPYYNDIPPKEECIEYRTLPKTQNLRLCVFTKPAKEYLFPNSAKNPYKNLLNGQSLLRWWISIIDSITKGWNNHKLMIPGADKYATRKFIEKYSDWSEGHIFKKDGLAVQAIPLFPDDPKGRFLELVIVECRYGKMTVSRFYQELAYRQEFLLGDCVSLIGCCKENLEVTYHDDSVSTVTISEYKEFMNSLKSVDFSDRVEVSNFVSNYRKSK
# ALR inh – inhibitors of human ALR sulfhydryl oxidase, primary screen, biochemical, H2O2 detection, HRP-luminol luminescence, single point; FAD-linked sulfhydryl oxidase ALR (Homo sapiens), P55789; purified ALR, DTT oxidation; inhibition, % (test concentration not listed); 290,000 tested, 3.8% active; AID 485317, 2010;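 active = mean replicate inhibition above about 79%, with every replicate also reaching it, limit read from the data; inconclusive = only one of the two criteria met; inactive = mean below limit and not every replicate reaching it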
# Target sequence (P55789 whole entry, looked up): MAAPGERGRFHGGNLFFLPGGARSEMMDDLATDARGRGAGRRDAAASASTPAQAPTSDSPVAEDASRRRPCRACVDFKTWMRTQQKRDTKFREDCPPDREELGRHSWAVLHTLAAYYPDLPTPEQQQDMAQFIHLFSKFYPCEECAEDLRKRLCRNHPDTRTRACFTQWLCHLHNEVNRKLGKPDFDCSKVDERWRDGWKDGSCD
# rCAG binder – binders of r(CAG) RNA repeats, primary screen, biochemical, fluorescence. r(CAG) RNA repeat, TO-PRO-1 dye displacement fluorescence. inhibition, % at 3 µM. 370,000 tested, 1.3% active. AID 651821, 2012;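 active = inhibition above the plate cutoff, the mean of all test compounds on that plate plus 3 SD, cut at about 35% in these data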;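 note: 0% = DMSO alone and 100% = 100 µM mitoxantrone as full dye displacement; higher means more dye released from RNA so lower well fluorescence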
# ABHD5-PLIN5 inh – ABHD5-PLIN5 interaction inhibitors, primary screen, cell lysate, split luciferase complementation, luminescence | Perilipin-5 (Homo sapiens) + 1-acylglycerol-3-phosphate O-acyltransferase ABHD5 (Homo … | Split G. princeps luciferase complementation, 4 h | inhibition, % at 4 µM | 360,000 tested, 0.78% active | AID 602281, 2012;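 active = inhibition above the mean inhibition across every tested compound plus 3 SD, cut at about 22% in these data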;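 note: 0% = DMSO only wells and the 100% control is not disclosed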
# PRMT1 inh conf – PRMT1 methyltransferase inhibitors, confirmation, biochemical, fluorescence polarization, triplicate. inhibition, % at 2.79 µM. 3,300 tested, 42% active. recombinant His-PRMT1, activity-based probe fluorescence polarization. shares compounds with PRMT1 FP inh;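 active = mean inhibition across replicates above the hit cutoff derived for the earlier primary screen, cut at about 22% in these data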
# Numbers without * were called inactive; ? = inconclusive; . = not tested or not shown.
SMILES,PRMT1 FP inh,LANA-H2A inh,Rtt109 Vps75,ALR inh,rCAG binder,ABHD5-PLIN5 inh,PRMT1 inh conf
CCN(CC)c1ccc(/C=C(/C#N)c2nc3ccc(C)cc3[nH]2)c(OC(C)C)c1,48*,4,-3,25,-63,7,53*
CCCCN1C(=O)C(CC(=O)NCc2cccc3ccccc23)CC(C(=O)N2CCCCCC2)=C1C (stereo not drawn),-1,.,.,.,-1,7,.
O=C(O)c1ccccc1NC(=S)NC(=O)c1sc2ccccc2c1Cl,32*,-1,6,-11,18,-11,32*
c1ccc2[nH]c3cc4ncnc4cc3nc2c1,59*,26*,-27,-32,-93,0,61*
CC(=O)NC(Cc1ccccc1)C(=O)O (stereo not drawn),15,2,-4,-9,4,-3,.
O=C(Nc1ccc(F)cc1)NC1CCN(Cc2nnnn2Cc2ccco2)CC1,29*,0,2,-9,11,6,11
Cc1cnc(NC(=O)Cc2ccc(S(=O)(=O)N3CCOCC3)s2)s1,38*,-7,4,92*,3,0,12
COc1ccc(C(=O)NC(=O)CSc2nc3nc(C)cc(C)n3n2)cc1,27*,-1,0,-5,3,6,2
Cn1cc(C2(C)CCOc3ccccc32)c2ccccc21 (stereo not drawn),0,.,.,.,3,.,.
Cc1ccccc1C(=O)NNC(=S)NC(=O)COc1ccccc1,44*,2,1,22,0,-14,9
COc1ccc(C)cc1NC(=O)C1CCCN(S(=O)(=O)c2cnc[nH]2)C1 (stereo not drawn),-3,-2,8,46,4,6,.
CN1/C(=C\C(=O)c2cccs2)Sc2ccccc21,42*,-1,-11,6,2,-2,5
O=C(NC1CCCCC1)C(c1cccc2ccccc12)n1c(=O)c(-c2cc3ccccc3[nH]2)nc2ccccc21 (stereo not drawn),-3,.,.,.,18,-2,.
Cc1cccc(N2C(=O)C(O)=C(C(=O)c3cccs3)C2c2ccc(F)cc2)n1 (stereo not drawn),1,0,-3,4,3,0,.
COC(=O)/C=C1/N/C(=N\c2nc(C)cc(C)n2)N(c2ccccc2)C1=O,-1,-2,1,11,2,8,.
Cc1ccc(N)cc1O,39*,0,-23,73,3,-5,0
O=C(Nc1cccc(Cl)c1)C1CCCN(S(=O)(=O)c2cnc[nH]2)C1 (stereo not drawn),0,-3,-2,-35,1,5,.
CCOC(=O)[C@]12CCC=C1N(Cc1cccc3ccccc13)C(=O)[C@H](CC(=O)NCCCN1CCCC1=O)C2,3,.,.,.,3,-5,.
COc1ccc(/C=C/C(=O)NC(=S)NNC(=O)Cc2cccs2)cc1OC,-2,-2,.,-62,8,2,.
CCc1nnc2n1N=C(c1ccc(OC)cc1)CS2,1,-6,-8,9,0,-2,.
Cc1ccc(N2C(=O)C3C4C=CC(CNC(=S)Nc5ccc(F)cc5)(O4)C3C2=O)cc1 (stereo not drawn),80*,1,4,-3,5,8,41*
Cc1ccc(C(=O)C2C(=O)c3ccccc3C2=O)cc1,1,-2,-2,7,0,-16,.
CCC[C@H]1OC(=O)[C@@H]2CCCN2C(=O)[C@H]([C@H](C)Cc2ccccc2)NC(=O)[C@@H]2CCCN2C(=O)[C@@H]2CCCN2C(=O)[C@H](C(C)C)OC(=O)[C@@H]2CCCN2C(=O)[C@H](C(C)C)NC(=O)C1(C)C,2,.,.,.,.,.,.
COc1ccc(CN2CCC(CNC(=O)NCc3ccccc3)CC2)cc1,7,.,.,.,3,.,.
CCCC(=O)Nc1cc(OC)c(NC(=S)Nc2cccc(C)c2)cc1OC,39*,.,.,.,3,-1,-5
SMILES,PRMT1 FP inh,LANA-H2A inh,Rtt109 Vps75,ALR inh,rCAG binder,ABHD5-PLIN5 inh,PRMT1 inh conf
Nc1ccc2c(c1)C/C(=C/c1ccco1)C2=O,39*,-2,-27,1,32,9,33*
Clc1cccc(Cc2c(-c3ccco3)nc3ccc(Br)cn23)c1,34*,.,.,.,29,49*,13
O=C1CC(N2CCC(Cc3ccccc3)CC2)C(=O)N1CCc1ccccc1 (stereo not drawn),47*,4,.,-12,-6,13,5
Cc1ccc(S(=O)(=O)N2[C@H](CC(=O)c3cccs3)OC[C@@H]2C(C)C)cc1,-2,.,.,.,4,-3,.
CC1CCCN(S(=O)(=O)c2ccc3c(c2)OCCO3)C1 (stereo not drawn),2,.,.,.,-1,-9,.
C[C@H](CO)N1C[C@H](C)[C@@H](CN(C)C(=O)Nc2ccc(C(F)(F)F)cc2)OCc2cn(nn2)CCCC1=O,5,.,.,.,3,.,.
Cc1ccc(C2CC2c2n[nH]c(=S)n2-c2ccc(Cl)cc2)cc1 (stereo not drawn),27*,-1,-19,37,12,-12,11
O=[N+]([O-])c1ccc(Cn2ccc3ccc(-c4ccc5ccn(Cc6ccccc6)c5c4)cc32)cc1,7,.,.,.,16,.,.
COC(=O)C1CCN(C(=O)c2ccc3nccnc3c2)CC1,26*,-14,-7,-26,-4,-8,4
CC(C)CCN1C(=O)c2ccc(C(=O)Nc3cc(C(=O)O)cc(C(=O)O)c3)cc2C1=O,-2,-2,-6,0,30,0,.
Cn1c(=O)n(C)c2cc(S(=O)(=O)Nc3ccccc3O)ccc21,2,-1,-3,51,-5,4,.
Cc1cc(C)cc(C(=O)OCCCN(C)C2CN(Cc3cn(Cc4ccccc4Cl)nn3)S(=O)(=O)C2)c1 (stereo not drawn),2,.,.,.,5,.,.
CN(C)c1ccc2nc3c(=O)[nH]c(=O)nc-3n(CC(O)C(O)C(O)CO)c2c1 (stereo not drawn),80*,30*,-1,-105,-224,18,55*
C=CCOc1ccc(C2C(C(=O)c3cccs3)=C(O)C(=O)N2c2nnc(C)s2)cc1 (stereo not drawn),41*,12,18,2,7,-8,25*
COc1ccc(S(=O)(=O)Oc2cccc(/C=N/N=C3/NC(=O)C(CC(=O)O)S3)c2)cc1 (stereo not drawn),3,3,0,4,27,0,.
O=S(=O)(Nc1nc2ccccc2nc1N1CCc2ccccc2C1)c1ccc(Br)cc1,1,2,-3,6,13,-9,.
CCC(=O)N1CCc2cc(S(=O)(=O)CCC(=O)Nc3ccc(CC)cc3)ccc21,-2,-1,-7,-1,-4,0,.
CC(=O)N(c1ccc2oc(=O)sc2c1)S(=O)(=O)c1cccs1,94*,2,4,.,30,9,57*
